Measurements published in PubChem BioAssay AID1159580 (chemical genetic matrix, 2015).
Out of some 5,500 compounds screened, about 2,000 (36%) were called active. Roughly 18% stayed inconclusive and do not appear here. No stated cut-off is given here; in the data, active means normalized growth mostly below about 0.91 (no sharp cut-off); inconclusive means no clear call, values can overlap the other calls; inactive means mostly above about 0.92. This is one part of the list.

Test: chemical genetic growth profiling, strain panel (AID 1159580);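 further: tested at 20 µM; growth read once vehicle control cultures reached saturation at 30 °C; 1 = growth at the plate median or of vehicle wells; lower values mean less growth of the strain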
Settings: growth OD
[1] = S. cerevisiae deletion strains, locus YGR078C, strain PAC10, hits give low values
[2] = S. cerevisiae deletion strains, locus YPL055C, strain LGE1, hits give low values
[3] = S. cerevisiae deletion strains, locus YPL241C, strain CIN2, hits give low values

Measured: normalized growth

CC12CCC(C1)C(C)(C)C2NC(=O)c1cccs1 (stereo not given)
inactive: S. cerevisiae deletion strains, locus YAL013W, strain DEP1, hits give low values 0.976 | S. cerevisiae deletion strains, locus YBR229C, strain ROT2, hits give low values 1.01 | S. cerevisiae deletion strains, locus YDL101C, strain DUN1, hits give low values 0.995 | S. cerevisiae deletion strains, locus YDL134C, strain PPH21, hits give low values 0.991 | S. cerevisiae deletion strains, locus YDR150W, strain NUM1, hits give low values 0.907 | S. cerevisiae deletion strains, locus YEL061C, strain CIN8, hits give low values 1.02 | [1] 0.98 | S. cerevisiae deletion strains, locus YHR030C, strain SLT2, hits give low values 0.848 | S. cerevisiae deletion strains, locus YHR087W, strain rtc3, hits give low values 0.983 | S. cerevisiae deletion strains, locus YJL187C, strain SWE1, hits give low values 0.992 | S. cerevisiae deletion strains, locus YJR043C, strain POL32, hits give low values 0.956 | S. cerevisiae deletion strains, locus YJR075W, strain HOC1, hits give low values 0.97 | S. cerevisiae deletion strains, locus YLR039C, strain RIC1, hits give low values 1.03 | S. cerevisiae deletion strains, locus YLR058C, strain SHM2 (second series), hits give low values 0.994 | S. cerevisiae deletion strains, locus YLR085C, strain ARP6, hits give low values 0.944 | S. cerevisiae deletion strains, locus YLR262C, strain YPT6, hits give low values 1.03 | S. cerevisiae deletion strains, locus YML094W, strain GIM5, hits give low values 0.976 | S. cerevisiae deletion strains, locus YMR219W, strain ESC1, hits give low values 0.988 | S. cerevisiae deletion strains, locus YMR263W, strain SAP30, hits give low values 0.942 | S. cerevisiae deletion strains, locus YMR307W, strain GAS1, hits give low values 0.834 | S. cerevisiae deletion strains, locus YNL153C, strain GIM3, hits give low values 1 | S. cerevisiae deletion strains, locus YNL298W, strain CLA4 (second series), hits give low values 0.983 | S. cerevisiae deletion strains, locus YNL322C, strain KRE1, hits give low values 0.987 | S. cerevisiae deletion strains, locus YNR030W, strain Alg12, hits give low values 0.995 | S. cerevisiae deletion strains, locus YOL006C, strain TOP1, hits give low values 0.924 | [2] 0.968 | [3] 0.976 | S. cerevisiae deletion strains, locus YPR135W, strain CTF4, hits give low values 0.858 | S. cerevisiae strains, strain wild type, hits give low values 0.954

CC[N+](C)(C)Cc1ccccc1Br
inactive: S. cerevisiae deletion strains, locus YAL040C, strain CLN3, hits give low values 0.99 | S. cerevisiae deletion strains, locus YCL061C, strain MRC1 (second series), hits give low values 1.01 | S. cerevisiae deletion strains, locus YDR363W, strain ESC2, hits give low values 0.991 | S. cerevisiae deletion strains, locus YER002W, strain NOP16, hits give low values 0.993 | [1] 0.99 | S. cerevisiae deletion strains, locus YNL175C, strain NOP13, hits give low values 1.01 | S. cerevisiae deletion strains, locus YNL197C, strain WHI3, hits give low values 1.01 | S. cerevisiae deletion strains, locus YNL224C, strain SQS1, hits give low values 0.983 | S. cerevisiae deletion strains, locus YOR083W, strain WHI5 (second series), hits give low values 0.974 | [2] 0.999 | [3] 1.01
